# According to PubChem BioAssay (EPA / NIEHS):
# Calls of active or inactive are those of the source. The calls were made as follows: active = hit-call score of the fitted dose curve at least 0.9, where 1 is the maximum; inactive = score below 0.9.
# Key:
# Settings in all cases: mRNA level, 48 h; actives raise or lower the signal
# CYP4A11 (gene 1579) = test: LTEA_HepaRG_CYP4A11: Life Technologies and Expression Analysis (LTEA) Assay for CYP4A11 using HepaRG (AID 2283486)
# Summary of the method: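 Differentiated HepaRG cells, 48 h after plating, exposed in duplicate for 48 h to 8 half-log concentrations up to 100 uM in 0.5% DMSO in serum-free induction medium. CYP4A11 mRNA measured by TaqMan qRT-PCR, normalized to ACTB, GAPDH and POLR2A.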
# [1] = read-out: Cytochrome P450 3A4 (Homo sapiens) (UniProt P08684); test: LTEA_HepaRG_CYP3A4: Life Technologies and Expression Analysis (LTEA) Assay for CYP3A4 using HepaRG (AID 2283487)
# Summary of the method: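 Differentiated HepaRG cells, plated 48 h, then dosed 48 h in serum-free induction medium with 0.5% DMSO, 8 half-log concentrations up to 100 uM, duplicate. CYP3A4 mRNA by qRT-PCR, normalized to ACTB/GAPDH/POLR2A; bidirectional fit versus DMSO.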
# [2] = read-out: DNA damage-inducible transcript 3 (DDIT3), DDIT3 (gene 1649); test: LTEA_HepaRG_DDIT3: Life Technologies and Expression Analysis (LTEA) Assay for DNA damage-inducible transcript 3 (DDIT3) using HepaRG (AID 2283488)
# Summary of the method: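 Eight-point concentration-response (100 uM highest, half-log dilutions) in HepaRG, 48 h, duplicate wells. Endpoint: qRT-PCR mRNA, normalized (ACTB, GAPDH, POLR2A), bidirectional fitting with DMSO as baseline.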
# [3] = read-out: Pro-epidermal growth factor (Homo sapiens) (UniProt P01133); test: LTEA_HepaRG_EGF: Life Technologies and Expression Analysis (LTEA) Assay for Epidermal growth factor (EGF) using HepaRG (AID 2283489)
# Summary of the method: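 HepaRG cells (~100,000/well, 48 h pre-culture) exposed in duplicate for 48 h in serum-free induction medium to 8 half-log concentrations up to 100 uM in 0.5% DMSO. EGF mRNA by qRT-PCR, normalized to ACTB/GAPDH/POLR2A; bidirectional fit versus DMSO.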
# [4] = read-out: Early growth response protein 1 (EGR1) transcription factor, EGR1 (gene 1958); test: LTEA_HepaRG_EGR1: Life Technologies and Expression Analysis (LTEA) Assay for Early growth response protein 1 (EGR1) transcription factor using HepaRG (AID 2283490)
# Summary of the method: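 EGR1 expression change in human HepaRG after 48 h chemical exposure, assessed by housekeeping-normalized qRT-PCR; concentration-response up to 100 uM, fitted in both directions against DMSO controls.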
# [5] = read-out: Ezrin (EZR), EZR (gene 7430); test: LTEA_HepaRG_EZR: Life Technologies and Expression Analysis (LTEA) Assay for Ezrin (EZR) using HepaRG (AID 2283491)
# Summary of the method: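 EZR transcript levels came from Fluidigm qRT-PCR and were normalized to three housekeeping genes after 48 h chemical exposure of HepaRG cells. Dosing used an 8-point half-log series with a 100 uM top concentration in 0.5% DMSO, tested in duplicate; both directions were fitted versus vehicle.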
# [6] = read-out: Cytochrome P450 3A7 (Homo sapiens) (UniProt P24462); test: LTEA_HepaRG_CYP3A7: Life Technologies and Expression Analysis (LTEA) Assay for CYP3A7 using HepaRG (AID 2283492)
# Summary of the method: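 Differentiated HepaRG cells in serum-free induction medium exposed 48 h in duplicate to 8-point half-log series from 100 uM top in 0.5% DMSO. CYP3A7 mRNA by qRT-PCR, normalized to ACTB/GAPDH/POLR2A, bidirectional fit versus DMSO.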
# CYP3A5 (gene 1577) = test: LTEA_HepaRG_CYP3A5: Life Technologies and Expression Analysis (LTEA) Assay for CYP3A5 using HepaRG (AID 2283493)
# Summary of the method: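 Readout was CYP3A5 mRNA by qRT-PCR. HepaRG cultures were exposed for 48 h in serum-free induction medium to chemicals at up to 100 uM, and responses were fitted in both directions relative to DMSO vehicle.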
# [7] = read-out: Fatty Acid-Binding Protein 1 (FABP1), FABP1 (gene 2168); test: LTEA_HepaRG_FABP1: Life Technologies and Expression Analysis (LTEA) Assay for Fatty Acid-Binding Protein 1 (FABP1) using HepaRG (AID 2283494)
# Summary of the method: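 Values reflect bidirectional concentration-response fitting of FABP1 mRNA change against 0.5% DMSO controls. Human HepaRG cultures received eight half-log doses (top 100 uM) for 48 h; expression quantified by TaqMan qRT-PCR with housekeeping-gene normalization.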
# [8] = read-out: Cytochrome P450 4A22 (Homo sapiens) (UniProt Q5TCH4); test: LTEA_HepaRG_CYP4A22: Life Technologies and Expression Analysis (LTEA) Assay for Cytochrome P450 4A22 (CYP4A22) using HepaRG (AID 2283495)
# Summary of the method: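 Differentiated HepaRG cells in serum-free induction medium exposed 48 h in duplicate to eight half-log concentrations up to 100 uM in 0.5% DMSO. CYP4A22 mRNA quantified by TaqMan qRT-PCR, normalized to ACTB, GAPDH and POLR2A; bidirectional fit versus DMSO.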
# [9] = read-out: Cytochrome P450 7A1 (Homo sapiens) (UniProt P22680); test: LTEA_HepaRG_CYP7A1: Life Technologies and Expression Analysis (LTEA) Assay for Cytochrome P450 7A1 (CYP7A1) using HepaRG (AID 2283496)
# Summary of the method: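 Using 0.5% DMSO as vehicle and baseline, chemicals were tested in duplicate over an 8-point range from 100 uM on HepaRG cells for 48 h; qRT-PCR signals were normalised to ACTB, GAPDH and POLR2A.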
# [10] = read-out: Glutathione S-Transferase (GSTA2), GSTA2 (gene 2939); test: LTEA_HepaRG_GSTA2: Life Technologies and Expression Analysis (LTEA) Assay for Glutathione S-Transferase (GSTA2) using HepaRG (AID 2283497)
# Summary of the method: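 Oxidative-stress marker GSTA2 is quantified by TaqMan qRT-PCR in HepaRG cultures treated 48 h across an eight-point range to 100 uM. Expression is normalized to endogenous controls and compared with 0.5% DMSO vehicle.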
# [11] = read-out: Glutamate-cysteine ligase catalytic (GCLC), GCLC (gene 2729); test: LTEA_HepaRG_GCLC: Life Technologies and Expression Analysis (LTEA) Assay for Glutamate-cysteine ligase catalytic (GCLC) using HepaRG (AID 2283498)
# Summary of the method: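 Oxidative-stress marker GCLC is measured as mRNA change in human HepaRG liver cells after 48 h chemical treatment in 0.5% DMSO, eight concentrations from 100 uM. Activity is fitted bidirectionally against vehicle.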
# [12] = read-out: growth arrest and DNA damage 45 (GADD45G), GADD45G (gene 10912); test: LTEA_HepaRG_GADD45G: Life Technologies and Expression Analysis (LTEA) Assay for growth arrest and DNA damage 45 (GADD45G) using HepaRG (AID 2283499)
# Summary of the method: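 Differentiated human HepaRG cells, 48 h post-plating, exposed 48 h in serum-free induction medium to 8 half-log concentrations (top 100 uM, 0.5% DMSO) in duplicate. GADD45G mRNA measured by Fluidigm TaqMan qRT-PCR, normalized to ACTB, GAPDH, POLR2A; bidirectional fit versus DMSO.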
# [13] = read-out: Glutamate-cysteine ligase regulatory (GCLM), GCLM (gene 2730); test: LTEA_HepaRG_GCLM: Life Technologies and Expression Analysis (LTEA) Assay for Glutamate-cysteine ligase regulatory (GCLM) using HepaRG (AID 2283500)
# Summary of the method: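 In this multiplexed HepaRG gene-expression assay, GCLM mRNA change after 48 h treatment (8 concentrations, max 100 uM) was scored against DMSO by bidirectional curve fitting.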
# [14] = read-out: Glutathione S-transferase M3 (GSTM3), GSTM3 (gene 2947); test: LTEA_HepaRG_GSTM3: Life Technologies and Expression Analysis (LTEA) Assay for Glutathione S-transferase M3 (GSTM3) using HepaRG (AID 2283501)
# Summary of the method: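 Differentiated human HepaRG cells were exposed in duplicate for 48 h in serum-free induction medium, 8 points from 100 uM top in half-log steps, 0.5% DMSO. GSTM3 mRNA was measured by TaqMan qRT-PCR, normalized to ACTB, GAPDH and POLR2A; bidirectional fit versus DMSO.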
# [15] = read-out: Heat shock 70 kDa protein 1 (HSPA1A), gene 3303; test: LTEA_HepaRG_HSPA1A: Life Technologies and Expression Analysis (LTEA) Assay for Heat shock 70 kDa protein 1 (HSPA1A) using HepaRG (AID 2283502)
# Summary of the method: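 An oxidative-stress marker readout: HepaRG cells treated 48 h in duplicate with an eight-point series (highest 100 uM) had HSPA1A mRNA quantified by TaqMan qRT-PCR. Activity was fitted in both directions using 0.5% DMSO as baseline.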
# [16] = read-out: Hypoxia-inducible factor 1-alpha (Homo sapiens) (UniProt Q16665); test: LTEA_HepaRG_HIF1A: Life Technologies and Expression Analysis (LTEA) Assay for Hypoxia-inducible factor 1 (HIF1A) Trancription factor using HepaRG (AID 2283503);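 also: HIF1A transcript by TaqMan qRT-PCR normalized to ACTB GAPDH and POLR2A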
# Summary of the method: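 Gain- or loss-of-signal HIF1A mRNA changes are fitted against a DMSO baseline. HepaRG cultures receive eight concentrations, highest 100 uM, for 48 h in serum-free induction medium with 0.5% DMSO.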
# [17] = read-out: 3-Hydroxy-3-Methylglutaryl-CoA Synthase 2 (HMGCS2), HMGCS2 (gene 3158); test: LTEA_HepaRG_HMGCS2: Life Technologies and Expression Analysis (LTEA) Assay for 3-Hydroxy-3-Methylglutaryl-CoA Synthase 2 (HMGCS2) using HepaRG (AID 2283504)
# Summary of the method: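 Human HepaRG cells in serum-free induction medium were exposed in duplicate for 48 h to 8-point half-log series from 100 uM top in 0.5% DMSO. HMGCS2 mRNA measured by TaqMan qRT-PCR, normalised to ACTB, GAPDH, POLR2A; bidirectional fit versus DMSO.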
# Sequence of Cytochrome P450 3A4 (Homo sapiens) (P08684 whole entry, looked up): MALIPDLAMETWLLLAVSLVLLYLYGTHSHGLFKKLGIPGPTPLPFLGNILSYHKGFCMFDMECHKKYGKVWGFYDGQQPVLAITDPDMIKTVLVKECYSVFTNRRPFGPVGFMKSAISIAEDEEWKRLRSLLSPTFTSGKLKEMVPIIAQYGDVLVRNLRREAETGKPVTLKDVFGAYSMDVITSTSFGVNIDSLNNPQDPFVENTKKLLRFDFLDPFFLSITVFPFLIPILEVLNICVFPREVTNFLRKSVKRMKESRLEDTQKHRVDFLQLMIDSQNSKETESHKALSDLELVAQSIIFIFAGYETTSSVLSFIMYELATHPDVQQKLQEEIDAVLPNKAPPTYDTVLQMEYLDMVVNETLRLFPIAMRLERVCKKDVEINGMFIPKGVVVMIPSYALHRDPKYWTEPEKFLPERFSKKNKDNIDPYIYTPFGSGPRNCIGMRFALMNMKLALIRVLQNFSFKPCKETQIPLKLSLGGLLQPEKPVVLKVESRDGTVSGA
# Sequence of Cytochrome P450 3A7 (Homo sapiens) (P24462 whole entry, looked up): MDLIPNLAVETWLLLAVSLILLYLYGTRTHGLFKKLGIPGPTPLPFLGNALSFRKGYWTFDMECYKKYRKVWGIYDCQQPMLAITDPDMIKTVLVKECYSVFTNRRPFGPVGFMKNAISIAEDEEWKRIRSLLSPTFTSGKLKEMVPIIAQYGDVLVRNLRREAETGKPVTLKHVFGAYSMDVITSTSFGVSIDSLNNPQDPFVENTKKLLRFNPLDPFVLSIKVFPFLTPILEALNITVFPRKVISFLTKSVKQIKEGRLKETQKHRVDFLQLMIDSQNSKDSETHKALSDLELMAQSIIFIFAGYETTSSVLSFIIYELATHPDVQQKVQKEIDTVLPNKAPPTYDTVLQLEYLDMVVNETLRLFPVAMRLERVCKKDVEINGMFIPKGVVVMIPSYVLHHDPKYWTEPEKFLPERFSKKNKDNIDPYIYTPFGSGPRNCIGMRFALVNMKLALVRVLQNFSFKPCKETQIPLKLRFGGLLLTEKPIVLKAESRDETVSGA
# Sequence of Hypoxia-inducible factor 1-alpha (Homo sapiens) (Q16665 whole entry, looked up): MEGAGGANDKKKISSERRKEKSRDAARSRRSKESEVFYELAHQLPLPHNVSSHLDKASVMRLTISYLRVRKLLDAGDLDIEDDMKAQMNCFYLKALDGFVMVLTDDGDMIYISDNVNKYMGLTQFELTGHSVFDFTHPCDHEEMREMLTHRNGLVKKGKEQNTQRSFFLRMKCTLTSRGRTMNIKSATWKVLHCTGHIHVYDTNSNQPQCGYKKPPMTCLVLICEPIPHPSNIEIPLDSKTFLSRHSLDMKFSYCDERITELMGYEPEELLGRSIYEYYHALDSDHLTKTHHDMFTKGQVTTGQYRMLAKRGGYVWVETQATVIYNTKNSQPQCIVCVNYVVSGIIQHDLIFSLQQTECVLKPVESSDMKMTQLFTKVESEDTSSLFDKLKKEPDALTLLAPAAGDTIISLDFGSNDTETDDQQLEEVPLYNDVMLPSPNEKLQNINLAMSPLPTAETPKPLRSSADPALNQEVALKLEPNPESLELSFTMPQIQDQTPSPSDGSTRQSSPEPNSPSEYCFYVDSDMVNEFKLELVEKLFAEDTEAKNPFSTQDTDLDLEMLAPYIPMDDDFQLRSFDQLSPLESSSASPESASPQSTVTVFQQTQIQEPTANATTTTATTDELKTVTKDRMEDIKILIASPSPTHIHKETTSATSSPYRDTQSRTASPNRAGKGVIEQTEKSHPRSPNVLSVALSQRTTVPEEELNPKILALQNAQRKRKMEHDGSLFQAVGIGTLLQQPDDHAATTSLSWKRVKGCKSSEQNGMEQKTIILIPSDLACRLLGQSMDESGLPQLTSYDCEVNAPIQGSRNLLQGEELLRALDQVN
smiles,measurement,setting,value
C#CCOC(=O)[C@@H](C)Oc1ccc(Oc2ncc(Cl)cc2F)cc1,AC50,CYP4A11 (gene 1579),19 µM (active)
same,outcome,[1],inactive
same,outcome,[2],inactive
same,outcome,[3],inactive
same,outcome,[4],inactive
same,outcome,[5],inactive
same,AC50,[6],50 µM (active)
same,outcome,CYP3A5 (gene 1577),inactive
same,AC50,[7],64.4 µM (active)
same,AC50,[8],13.2 µM (active)
same,outcome,[9],inactive
same,outcome,[10],inactive
same,outcome,[11],inactive
same,outcome,[12],inactive
same,outcome,[13],inactive
same,outcome,[14],inactive
same,outcome,[15],inactive
same,outcome,[16],inactive
same,AC50,[17],11.7 µM (active)
CCOC(=O)C(C)Oc1ccc(Oc2cnc3cc(Cl)ccc3n2)cc1 (configuration not stated),AC50,CYP4A11 (gene 1579),43 µM (active)
same,outcome,[1],inactive
same,outcome,[2],inactive
same,outcome,[3],inactive
same,outcome,[4],inactive
same,outcome,[5],inactive
same,AC50,[6],0.571 µM (active)
same,AC50,CYP3A5 (gene 1577),0.628 µM (active)
same,AC50,[7],0.388 µM (active)
same,AC50,[8],43 µM (active)
same,AC50,[9],9.27 µM (active)
same,AC50,[10],15 µM (active)
same,outcome,[11],inactive
same,outcome,[12],inactive
same,outcome,[13],inactive
same,outcome,[14],inactive
same,outcome,[15],inactive
same,outcome,[16],inactive
same,outcome,[17],inactive
C[C@]12CC[C@@H]3c4ccc(O)cc4C[C@@H](CCCCCCCCCS(=O)CCCC(F)(F)C(F)(F)F)[C@H]3[C@@H]1CC[C@@H]2O (some centres not stated),AC50,CYP4A11 (gene 1579),30.9 µM (active)
same,AC50,[1],31.1 µM (active)
same,AC50,[2],9.92 µM (active)
same,AC50,[3],0.0848 µM (active)
same,AC50,[4],0.119 µM (active)
same,outcome,[5],inactive
same,AC50,[6],24.9 µM (active)
same,AC50,CYP3A5 (gene 1577),15.7 µM (active)
same,AC50,[7],25.8 µM (active)
same,outcome,[8],inactive
same,AC50,[9],15 µM (active)
same,AC50,[10],28.1 µM (active)
same,AC50,[11],19.9 µM (active)
same,AC50,[12],13 µM (active)
same,AC50,[13],0.0464 µM (active)
same,AC50,[14],29.8 µM (active)
same,outcome,[15],inactive
same,outcome,[16],inactive
same,AC50,[17],33.6 µM (active)
